Several values for one entry are separate records, joined by “and”; a condition that tells them apart may be missing. Identical values can stand only once. About 83,000 compounds went through this panel and 20% of them were active in at least one assay; those are over-represented in the sample as a whole.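 Cell lines were cultured in 96-well plates, exposed to a single compound concentration, and assessed for percent growth 48 hours later.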 A number with no mark means an inactive call. Activity calls are given as the source filed them. How the source made its calls: active means growth percent below 10; inactive means the rest.

This assay concerns SK-OV-3 ovarian. The assay is described as follows: NCI-60 one-dose screen, 48 h (100 = growth as untreated, 0 = no growth, -100 = all killed). The following applies: 10 µM unless noted.
In the case of `CN1CCN(c2ccc(Nc3ncc(C(N)=O)c(NCCCNC(=O)C4CCC4)n3)cc2)CC1`, the growth was 37.8%.

Consider `CN(C)c1ccc2nc3ccc(=O)cc-3sc2c1`, for which the growth is 81.7% and 93.7%. The result for `CC(=O)N1N=C(c2ccc(Nc3nc(Nc4ccc(F)cc4)nc(Nc4ccc(F)cc4)n3)cc2)CC1c1ccccc1` (configuration not stated) reads 89.2%; that for `C/C=C(\C)C(=O)N[C@H]1CC[C@]2(C)C3CC[C@@]4(C)C(CC[C@@H]4C(C)N(C)C)C3CCC2[C@H]1OC(C)=O` (some centres not stated), -21.4% (active). Next, `Cc1ccc(-c2nc3nc(-c4ccc(Cl)cc4)nc(N4CCCNCC4)c3o2)cc1`: 117%; `Nc1n[nH]c2cccc(C#Cc3cccc(NC(=O)c4ccc(N5CCOCC5)c(C(F)(F)F)c4)c3)c12`: 2.24% (active); `O=C1C(c2c[nH]c3ccccc23)=C(c2coc3cc(Br)ccc23)C(=O)N1O`: 98.8%. Next, `Cc1cc(N2CCCCC2)nc(NCc2cc(Nc3ccnc4cc(Cl)ccc34)ccc2F)n1`: 72.6%; `CC1(C)C(N)=Nc2cc(OCCCN3Cc4ccc(OCCc5cn(CC(=O)N6CCC(CCN7CCCC7)CC6)nn5)cc4C3)c(OCC3CC3)cc21`: 105%; `CS(=O)(=O)Nc1cc(-c2ccc3ncnc(Nc4ccc(F)c(Cl)c4)c3c2)cnc1Cl`: -19.6% (active).

On to `Cc1cnc(C(=O)NNc2nc3sc4c(c3c(=O)[nH]2)C(C)CCC4)cn1` (configuration not stated), for which the growth was 16.2%. `Cn1cc2c(=O)nc3c(-c4nc5ccccc5[nH]4)n[nH]n3c2n1`: the growth is 85.2%.

For the origin of these results see PubChem BioAssay (NCI).
